Screening data as filed in PubChem BioAssay.
CHX counter-1: counter-screen hit for Shiga toxin inhibitors, cycloheximide; max response, %; actives 12% (n = 300,000); cell reporter, cycloheximide protein synthesis inhibition counterscreen; in the data active = max response mostly above about 13%, no sharp cut-off; inactive = mostly below about 14%; also: read at 38.3 µM for the half of the compounds with a filed dose; 0% is about no effect
NS1 inh: inhibitors of influenza NS1 protein function; Potency, µM (titrated, usually from 46.1 µM), for the others: top-dose activity, positive = more growth; actives 0.4% (n = 270,000); AID 2326; also: potency is read from the fitted curve at half-maximal effect; actives are rising curves; nearly all actives have a fitted effect of over 50% in size
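Growth recovery, yeast-based: influenza A NS1 expressed in S. cerevisiae causes slow growth, and suppressors are detected by OD600. The parent strain without NS1 is used as positive control.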
SARS PLP yeast: inhibitors of SARS-CoV papain-like protease in yeast; actives 0.19% (n = 330,000); Potency, µM (doses to about 32.9 µM), inactives show top-dose activity, positive = growth rescue, most hits filed as activators; S. cerevisiae expressing SARS-CoV PLpro, growth rescue; also: potency is read from the fitted curve at half-maximal effect; 0% is about no effect; nearly all actives have a fitted effect of over 55% in size
Shiga toxin inh: blocks Shiga toxin action in Vero cells | inhibition, % at 38.7 µM | actives 9.2% (n = 290,000) | Vero cells, Shiga toxin protein synthesis inhibition reporter; in the data active = inhibition mostly above about 28%, no sharp cut-off; inactive = mostly below about 43%; also: 0% is about no effect
TbPYK inhibitor: T. brucei pyruvate kinase inhibition; Q57TT1; TbPYK enzyme, Kinase-Glo Plus ATP luminescence, 45 min; Potency, µM (highest dose often 76.8 µM), for the others: top-dose activity, negative = inhibition, hits mostly inhibitors; actives 0.12% (n = 410,000); active = well fitted curve in the direction sought with a large enough effect; inconclusive = small, poorly fitted or top-dose-only effect, or another doubt; inactive = no such curve, though single readings can be large; an effect the other way counts as inactive or inconclusive; also: potency is read from the fitted curve at half-maximal effect; % is scaled to controls: 0 for no effect and ±100 for the full control effect; nearly all actives have a fitted effect of over 50% in size
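TbPYK + substrate in 50 mM TEA pH 7.2, 100 mM KCl, 10 mM MgCl2, 0.05% BSA, 0.01% Tween-20; cpd pinned; ADP 130 uM final; 45 min RT; Kinase-Glo Plus 10 min; luminescence endpoint.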
LmPK inhibitor: blocks Leishmania mexicana pyruvate kinase activity; actives 0.37% (n = 290,000); Q27686; Potency, µM (series often up to 57.5 µM), for the others: at the highest dose activity change, negative = inhibition, usual class: inhibitors; purified LmPK, Kinase-Glo ATP luminescence, 1 h; active = well fitted curve in the direction sought with a large enough effect; inconclusive = small, poorly fitted or top-dose-only effect, or another doubt; inactive = no such curve, though single readings can be large; an effect the other way counts as inactive or inconclusive; also: potency is read from the fitted curve at half-maximal effect; % is scaled to controls: 0 for no effect and ±100 for the full control effect
Target sequence (Q27686 whole entry, looked up): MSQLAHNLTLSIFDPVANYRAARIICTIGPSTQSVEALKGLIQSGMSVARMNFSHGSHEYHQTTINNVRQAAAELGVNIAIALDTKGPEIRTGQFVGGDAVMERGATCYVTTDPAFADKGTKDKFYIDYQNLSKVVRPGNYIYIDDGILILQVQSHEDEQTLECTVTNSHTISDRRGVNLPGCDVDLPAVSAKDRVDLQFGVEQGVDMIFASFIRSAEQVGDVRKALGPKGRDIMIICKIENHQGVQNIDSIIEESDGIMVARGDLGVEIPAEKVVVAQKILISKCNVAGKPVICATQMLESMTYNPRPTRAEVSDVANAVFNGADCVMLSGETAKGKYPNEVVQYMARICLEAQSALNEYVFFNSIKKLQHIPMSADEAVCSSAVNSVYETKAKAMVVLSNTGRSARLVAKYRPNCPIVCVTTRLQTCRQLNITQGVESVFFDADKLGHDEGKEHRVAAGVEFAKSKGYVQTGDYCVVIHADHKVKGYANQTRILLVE
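In 50 mM imidazole pH 7.2 with 7 mM MgCl2, LmPK (0.1 nM) turned over PEP (0.5 mM) and ADP (0.1 mM) for 1 h at room temperature. Luciferase read-out of ATP.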
CHX counter-2: affects protein synthesis reporter in cycloheximide counter-screen. Potency, µM (titrated, usually from 38.3 µM), for the others: at the top dose activity (activation), most hits filed as activators. Cycloheximide counterscreen, protein synthesis reporter, Shiga toxin assay. AID 2318. shares compounds with Shiga toxin inh. actives 3% (n = 510); also: potency is read from the fitted curve at half-maximal effect; 0% is about no effect
An asterisk follows results filed as active; ? = inconclusive; . = no result given; [ ] = another dose, or the depositor's remark. Only a selection was taken, and hits are over-represented in it overall. Unless noted, calls follow the shape of the full dose curve.

SMILES	CHX counter-1	NS1 inh	SARS PLP yeast	Shiga toxin inh	TbPYK inhibitor	LmPK inhibitor	CHX counter-2
Nc1ccc(C(=O)NC2CCSc3ccccc32)cc1[N+](=O)[O-] (stereo unspecified)	18.2	-95.6%	-8.7%	28.0*	8.9%	-0.3%	?
Cc1ccc(C)c(N2CCN(C(=O)Cn3c(=O)c4cccn4c4ccc(F)cc43)CC2)c1	.	.	.	.	-3.3%	.	.
O=C(CSc1cnc2ccccc2n1)NC1CCCC1	4.8	-9.4%	-1.3%	43.9	-0.1%	1.6%	.
O=C(COc1ccc2ccccc2c1)NCC1CCCO1 (stereo unspecified)	-1.9	4.2%	-0.8%	39.5*	3.9%	0.7%	3.2%
CCC(C)c1cc([N+](=O)[O-])cc([N+](=O)[O-])c1OC(C)=O (stereo unspecified)	7.5	.	.	25.0*	.	.	1.3%
O=C(Cn1cc(C(F)(F)F)ccc1=O)N1CCc2ccccc21	.	.	-3.8%	.	0.0%	.	.
Cc1ccc(Oc2nn[nH]n2)cc1	-1.8	-0.6%	-1.7%	46.9*	0.0%	-0.5%	1.6%
CCCN(C(=O)COC(=O)CSc1ccc([N+](=O)[O-])cc1)C1CCS(=O)(=O)C1 (stereo unspecified)	.	.	5.2%	.	-24.8%	.	.
O=C(NCCc1c[nH]c2ccccc12)C(F)(F)F	9.7	?	-2.7%	43.4*	8.1%	-0.2%	-1.2%
Cc1nnc(C(C)C)n1C1C[C@H]2CC[C@@H](C1)N2CC[C@H](NC(=O)C1CCC(F)(F)CC1)c1ccccc1 (stereo partly specified)	.	.	.	.	1.9%	.	.
Cc1ccc2c(N)[nH]nc2n1	11.0	16.3%	-0.9%	81.5*	-1.4%	1.4%	-0.6%
Cc1cccc(C(=O)Nc2scc(CC(C)C)c2C(=O)O)c1	-4.4	-27.5%	-18.3%	39.6*	-3.9%	0.0%	1.3%
COc1cccc(OC)c1OCCCOc1ccc(C)cc1Br	6.8	-26.5%	-90.9%	22.0*	-7.6%	2.4%	2.5%
CN(C)S(=O)(=O)c1ccc(C(=O)OCC(=O)c2ccc3c(c2)NC(=O)CO3)cc1	2.1	0.4%	0.9%	42.3*	-5.6%	3.4%	-2.9%
CC(=O)Nc1ccc(C(=O)COC(=O)CCc2ccccc2)c(F)c1	.	.	-11.1%	.	5.3%	.	.
O=[N+]([O-])c1cc(/C=N/N2CCN(Cc3ccccc3)CC2)ccc1Cl	-0.8	3.9%	-0.8%	-6.4	-3.3%	-3.3%	.
CC1CCN(CC(=O)NCc2ccco2)CC1	0.4	-0.4%	2.5%	-15.3	1.2%	4.2%	.
Cc1cc(OCC(=O)NCc2ccccn2)cc(C)c1Br	2.4	-7.7%	-25.0%	47.1*	-6.1%	-0.4%	5.5%
Cc1ccc(/C(O)=C2\C(=O)C(=O)N(c3cc(C)on3)C2c2cccc(Br)c2)cc1 (stereo unspecified)	2.4	?	3.9%	39.1*	-7.1%	4.5%	-3.4%
CCOC(=O)c1c(C2COc3ccccc3O2)csc1NC(=O)c1ccco1 (stereo unspecified)	-1.2	0.2%	-5.1%	25.8*	-28.2%	0.6%	-4.1%
Cc1cccc(OCCCC(=O)Nc2nccs2)c1C	6.8	-36.8%	0.4%	28.7*	-2.4%	3.7%	-2.3%
Cc1ccc([N+](=O)[O-])cc1NC(=O)CSc1nncn1-c1ccccn1	-3.1	-11.3%	-1.4%	98.2*	-4.1%	0.2%	-1.6%
CCOc1ccc2ccccc2c1/C=N/NC(=O)CNC(=O)c1ccccc1O	-1.0	-0.9%	-2.5%	2.2	20.1%	-1.8%	.
COc1cccc(/C=C/C(=O)c2cccc([N+](=O)[O-])c2)c1OC	11.2	-1.7%	0.1%	60.2*	-5.2%	3.9%	-1.5%
Cc1c2cccc(Sc3ccccc3)c2c2c3c(cccc13)[S+](c1ccccc1)C2 (stereo unspecified)	.	3.7%	.	.	.	.	.
Cc1ccc(-c2cc(C(F)(F)F)n3nc(C(=O)Nc4sc5c(c4C#N)CCC(C)C5)cc3n2)cc1 (stereo unspecified)	.	.	.	.	-4.5%	.	.
COc1cccc2c1C(=O)c1c(O)c3c(c(O)c1C2=O)C[C@@](O)(C(=O)CO)C[C@@H]3O[C@H]1C[C@H](N)[C@H](O)[C@H](C)O1	10.2*	?	.	37.9*	-0.6%	-25.5%	-0.3%[76.6 µM]
